Sampled rows, rich in hits. Any-hit rate of the full collection: about 6.1%.
DRD3 agonist: agonists of human D3 dopamine receptor. P35462. D3R DiscoveRx beta-arrestin cells, luminescence, 90 min. max activation, %. 410,000 tested, 0.58% active; in the data active = max activation above about 30%
Target sequence (P35462 whole entry, looked up): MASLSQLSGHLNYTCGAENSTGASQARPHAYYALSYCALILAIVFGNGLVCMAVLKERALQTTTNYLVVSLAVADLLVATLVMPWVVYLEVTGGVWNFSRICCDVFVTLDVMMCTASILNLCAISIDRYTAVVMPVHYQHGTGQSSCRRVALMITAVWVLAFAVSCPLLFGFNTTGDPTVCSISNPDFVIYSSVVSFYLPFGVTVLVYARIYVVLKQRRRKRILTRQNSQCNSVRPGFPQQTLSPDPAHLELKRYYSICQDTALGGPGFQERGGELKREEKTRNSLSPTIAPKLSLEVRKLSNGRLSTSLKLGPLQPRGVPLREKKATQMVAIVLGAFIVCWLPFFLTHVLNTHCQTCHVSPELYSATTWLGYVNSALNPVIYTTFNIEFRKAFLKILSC
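Agonist mode: compounds and dopamine controls were applied to plated cells for 90 min at 37 degrees C after an overnight attachment at 1500 cells/well. Luminescent read-out followed 30 - 60 minutes at room temperature with DiscoveRx detection reagent.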
ERG-DNA inh: ERG Ets/DNA interaction inhibition. fluorescence polarization, His-ERG Ets domain / labelled DNA. Potency, µM (top dose mostly 76.9 µM), hits mostly inhibitors. 370,000 tested, 0.028% active. AID 624246; active = well fitted inhibition curve with a large enough effect in the polarisation, with a control signal flat; inconclusive = small, poorly fitted or top-dose-only effect, or effect the other way, or a change in a side signal; inactive = no such curve, though single readings can be large or run the other way; the % refers to the polarisation;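 also: polarization taken with two DNA probes labelled with fluorescein and Texas red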
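His-tagged ERG Ets domain (1 uM in the protein solution; 300mM KCl, 50mM Tris-HCl, 1mM EDTA, 1mM DTT, pH 7.5) received compound, then a probe mix of 5 nM fluorescein-DNA and 100nM Texas-615-DNA. Fluorescence polarization was read for both dyes.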
D1 potentiator: human D1 dopamine receptor positive modulation; AID 504651; HEK293 TREx D1 cells, calcium flux, dopamine EC20 potentiation; 360,000 tested, 0.036% active; potentiation, % at 10 µM; in the data active = potentiation above about 30%
D1 antagonist: human D1 dopamine receptor antagonism; activity change, negative = inhibition, % at 10 µM; HEK293 TREx D1 cells, calcium flux, dopamine EC80; active compounds read low; 360,000 tested, 3.2% active; P21728; AID 504652; in the data active = activity change below about -30%
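Tetracycline-induced HEK293 Trex D1 cells, force-coupled to calcium, dye-loaded; compounds added and read 180 s, then EC80 dopamine added and calcium flux tracked kinetically another 180 s.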
D1 agonist: activates the human D1 dopamine receptor | activation, % at 2 µM | AID 504660 | 360,000 tested, 1% active | HEK293 T-REx D1 cells, calcium flux, agonist mode; in the data active = activation above about 30%
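Agonism was scored from calcium flux recorded over 180 s (1 read/s) after pintool compound addition, following a 10-cycle baseline. Cells were inducible force-coupled HEK293 TREx D1, plated overnight at 30 C and loaded with no-wash calcium dye.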
D3 antag: antagonists of human D3 dopamine receptor; P35462; D3R cells, DiscoveRx beta-arrestin luminescence, antagonist mode; active compounds read low; max response, negative = inhibition, %; 360,000 tested, 2.5% active; AID 652054; in the data active = max response below about -50%; inconclusive = no clear call, values can overlap the other calls
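Cells plated overnight at 1500 cells/well, then exposed to library compounds with dopamine controls for 90 minutes at 37 degrees C. DiscoveRx reagent added for 30–60 minutes at room temperature; luminescence read, quantitative HTS format.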
Numbers stand for hits; 0 = inactive; ? = inconclusive; - = not tested or not shown.

SMILES	DRD3 agonist	ERG-DNA inh	D1 potentiator	D1 antagonist	D1 agonist	D3 antag
COc1ccc(C(=O)N2CCCC(Nc3ccc(F)c(F)c3)C2)c(OC)n1 (stereo not given)	0	0	0	-35	0	0
CC(=O)c1cccc(Nc2c3c(nc4ccccc24)CCC3)c1	0	0	0	0	0	0
O=C(NC(CSCc1ccccc1)C(=O)N/N=C/c1ccc(O)cc1O)c1ccc([N+](=O)[O-])cc1 (stereo not given)	50.1	0	0	0	0	0
c1cc(CN2CCCCC2)cc(OCCCNc2nc3ccccc3s2)c1	0	0	-	-	-	-75.0
COc1ccc(S(=O)(=O)N2CCCCCC2)cc1C(=O)N(C)CC(=O)Nc1ccc(F)cc1	0	0	0	0	0	0
Cc1ccc(NC(=O)CN2CCCC2)cc1Br	0	0	0	0	0	-64
Nc1ccc(-c2cc(-c3ccc(N)cc3)nc(-c3ccccc3)n2)cc1	0	0	0	0	0	0
CN(C)c1cc(=O)n2c(n1)SCCC2	0	0	0	0	0	0
C/C(N)=C(/C#N)C(=O)CSc1nc2cc(Cl)ccc2c(=O)n1Cc1ccco1	0	0	0	0	0	?
CC1CCC2C(=O)N(c3ccc(NC4CCN(Cc5ccccc5)CC4)c([N+](=O)[O-])c3)C(=O)C2C1 (stereo not given)	0	0	0	0	0	-50
COCC(=O)N1CCN(c2ccc([N+](=O)[O-])cc2)CC1	0	0	0	-32	0	0
COc1ccc(O)c(CN2CCCC(C(=O)Nc3cccc(-n4cccn4)c3)C2)c1 (stereo not given)	0	0	0	-68	0	0
CC(C)Oc1cccc(C(=O)C2CCCN(C(=O)CCc3cnn(C)c3)C2)c1 (stereo not given)	0	0	0	0	0	0
COc1cc(NC(=NS(=O)(=O)c2ccccc2)c2ccccc2)ncn1	0	0	-	-	-	-100
CCCOc1ccc(C2C(C(=O)c3ccco3)=C(O)C(=O)N2CCCn2ccnc2)cc1 (stereo not given)	0	0	0	0	0	0
CC1=CC(C)(C)N(C(=O)CCl)c2cc(C)ccc21	0	0	0	0	0	0
Fc1ccccc1COc1ccc(Br)cc1CNCc1ccncc1	0	0	0	0	0	-68
Cc1c2ccccc2nc2c(F)c(NCCO)c(F)c(F)c12	0	0	0	0	0	0
Cc1ccc(C)c(NC(=O)Cn2cc(C(=O)c3cccs3)c3ccccc32)c1	0	0	0	0	0	-
COc1ccccc1-c1coc2c(CN3CCCCC3C)c(O)ccc2c1=O (stereo not given)	0	0	0	0	0	0
CCOC(=O)c1ccccc1NC(=O)c1cc2c(s1)-c1ccccc1SC2	0	0	0	-45	0	-
COC(=O)c1[nH]c2ccccc2c1NC(=O)CCN1CCSCC1	0	0	0	0	0	-57
NC(=O)c1cccn1Cc1ccccc1Cl	0	0	0	0	0	-77
O=[N+]([O-])c1ccc(NCCNc2ccc(Cl)nn2)cc1	0	0	0	0	0	-74
Clc1ccccc1CN(Cc1ccccc1)C(c1cccs1)c1nnnn1C1CCCC1 (stereo not given)	0	0	0	-34	0	0
SMILES	DRD3 agonist	ERG-DNA inh	D1 potentiator	D1 antagonist	D1 agonist	D3 antag
CC(C)c1ccc(N2C(=O)/C(=C/N(C)C)SC2=S)cc1	0	0	0	0	99	0
CNC(=S)N(CCO)Cc1cc2cc3c(cc2[nH]c1=O)OCCO3	0	0	0	0	0	0
CCOC(=O)c1ccc(NC(=S)N(CCCN2CCCC2)Cc2cccs2)cc1	0	0	0	0	0	0
COc1ccc(NC(=O)N2CCC(CO)(CC3CCCCO3)CC2)c(OC)c1 (stereo not given)	0	0	0	0	0	0
COc1cc2c(cc1OC)CN(CC(=O)Nc1ccc3c(c1)OCO3)CC2	0	0	0	0	0	0
O=C(NCCc1cccc(C(F)(F)F)c1)C1CCC(=O)N(C2CC2)C1 (stereo not given)	0	0	0	0	0	0
CC(C)(C)[C@@H]1C=C(C(=O)Nc2ccccc2)O[C@H](OCc2ccc(CO)cc2)C1	0	0	0	0	0	0
CCCCCC(=O)N1C[C@H](O)[C@@H](n2cc(-c3ccc(F)cc3)nn2)C[C@@H]1c1ccccc1	0	-	-	-	-	0
COc1ccc(CNC(=O)C[C@H]2C[C@H](C(=O)N3CCOCC3)[C@@]3(CCC4CCCC4)c4[nH]c5cc(-c6ccco6)ccc5c4CCN3C2=O)cc1OC	0	0	-	-	-	?
COC(=O)C(Oc1ccc2c(-c3ccc(OC)cc3)cc(=O)oc2c1)c1ccccc1 (stereo not given)	0	0	0	0	0	0
Cc1cc(C)c(NC(=O)c2ccc(CN3CCc4ccccc4C3)cc2)c(C)c1	0	0	0	0	0	-53
CN(C)CCNc1nc2sc3c(c2c(=O)n1CCc1ccccc1)CCCCC3	0	0	0	-35	106	0
COc1ccc(CCC(C)NCc2ccc(C(F)(F)F)cc2)cc1 (stereo not given)	0	0	0	0	0	?
C=C(C)COc1ccc(-c2ncncc2-c2ccccc2OC)c(O)c1	0	0	0	0	0	0
CSc1cccc(NC(=O)C2CCN(S(=O)(=O)c3ccc4c(c3)CCCN4C(=O)C3CCC3)CC2)c1	0	0	0	-48	0	-
COc1cccc(CN(C)C(=O)c2ccc(COc3ccc(Cl)cc3)cc2)c1OC	0	0	-	0	54	0
CC(=O)Nc1nc(NCc2ccccc2Cl)n(-c2ccccc2)n1	0	0	0	0	0	0
Cc1ccccc1-n1nnnc1SCc1csc(-c2ccccc2)n1	0	0	0	-35	0	0
CC1CCc2c(sc(NC(=O)c3ccc(Cn4cc([N+](=O)[O-])cn4)o3)c2C#N)C1 (stereo not given)	0	0	0	0	0	-69
C=CCSc1cc(C)nc2c(-c3ccc(Cl)cc3)c(C)nn12	38	0	0	0	0	0
COc1ccc(CNC(=O)C2CCN(C(=O)c3cccc(Cl)c3)CC2)cc1	0	0	0	-35.3	0	0
CCC(C)N=Cc1c(NCc2ccco2)nc2c(C)cccn2c1=O (stereo not given)	0	0	0	0	0	0
CCOC(=O)c1ccccc1NC1c2ccccc2C(=O)N1C1CCN(C(=O)OCC)CC1 (stereo not given)	0	0	0	0	0	0
CCOc1cc(C(=O)Nc2cc(C)ccc2C)ccc1OCC(=O)N1CCCCC1	0	0	0	-90	0	0
CC(=O)NC(NC(=S)Nc1ccccc1Br)C(Cl)(Cl)Cl (stereo not given)	0	0	0	0	0	0
Cc1onc(-c2ccccc2)c1C(=O)NC(=S)NNC(=O)c1ccco1	0	0	0	0	0	0
Cc1ccc(NC(=O)c2ccccc2OCC(=O)Nc2ccccc2F)cc1S(=O)(=O)N(C)C	0	0	0	-38	0	0

Screening data from PubChem BioAssay.
